Sampled rows, rich in hits. Any-hit rate of the full collection: about 19%.
HT1080 IDH1KD tx: kills HT-1080 cells with IDH1 knockdown | Potency, µM (titrated, usually from 46.1 µM), without a hit: at the top dose activity, negative = toxicity, hits mostly cytotoxic | HT-1080 IDH1 knockdown viability, ATP luminescence, 48 h | actives 2% (n = 360,000);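 also: 0% = DMSO wells and -100% = cell-free medium wells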
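IDH1KD HT-1080 cells, 750/well, RPMI + 5% FBS; compound pinned after 2 h settling; 48 h, 37 °C; CellTiter-Glo luminescence; % activity normalised to DMSO and no-cell wells; curves fitted, classed by r2 and efficacy.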
KB-3-1 cytotox: kills parental KB-3-1 adenocarcinoma cells; Potency, µM (titrated, usually from 46.1 µM), hits mostly cytotoxic; actives 1.4% (n = 400,000); AID 1347075; KB-3-1 viability, CellTiter-Glo ATP luminescence, 72 h; also: nearly all actives have a fitted effect of over 60% in size
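Cytotoxicity measured as CellTiter-Glo luminescence after 72 h at 37 C. Compound titrations were pinned onto drug-naive KB-3-1 parental adenocarcinoma cells grown in DMEM with 10% FBS, and normalized data fitted to concentration-response curves.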
KB-V1 MDR tox: KB-V1 MDR subline cytotoxicity. KB-V1 MDR cells viability, CellTiter-Glo, 72 h. Potency, µM (series often up to 46.1 µM), most hits filed as cytotoxic. actives 3.4% (n = 400,000). AID 1347076; also: nearly all actives have a fitted effect of over 60% in size
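Drug-selected KB-V1 cells, grown in DMEM lacking phenol red with 10% FBS, receive compound titrations; after three days at 37 degrees C, surviving cell ATP is quantified by CellTiter-Glo luminescence and responses normalized and curve-fitted.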
HT1080NT lethal: kills 2HG-producing HT-1080-NT fibrosarcoma cells; actives 1.6% (n = 360,000); HT-1080-NT fibrosarcoma viability, CellTiter-Glo ATP luminescence, 48 h; Potency, µM (series often up to 46.1 µM), for inactives: at the top dose activity, negative = less viability, most hits filed as cytotoxic;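 also: NT is the 2HG producing partner of a matched IDH1 knockdown line; 0% = DMSO-treated cells and -100% = media-only wells without cells; nearly all actives have a fitted effect of over 55% in size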
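Compounds were tested in concentration-response format on HT-1080-NT cells for 48 hours at 37 degrees C. Cell viability came from CellTiter-Glo luminescence; curves were classified by r2, response magnitude and activity.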
TDP1 cell noCPT: qHTS for Inhibitors of human tyrosyl-DNA phosphodiesterase 1 (TDP1): qHTS in cells in absence of CPT; DT40 Tdp1-/- hTDP1 cells, no CPT, ATP luminescence, 48 h; Potency, µM (titrated, usually from 46.2 µM), without a hit: top-dose activity change, negative = growth inhibition, most hits filed as inhibitors; actives 15% (n = 420,000); AID 686978, 2013; also: nearly all actives have a fitted effect of over 55% in size
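Luminescent ATP content (CellTiter-Glo) served as the growth readout. Knockout chicken DT40 cells expressing human TDP1 were exposed to compounds without camptothecin for a minimum 48 hr at 37 °C.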
TDP1 cell CPT: DT40-hTDP1 cell growth loss with CPT; chicken DT40 Tdp1-/-;hTDP1 cells + 20 nM CPT, ATP luminescence, 48 h; Potency, µM (highest dose often 46.2 µM), inactives show at the highest dose activity change, negative = growth inhibition, most hits filed as inhibitors; actives 12% (n = 420,000); AID 686979; also: nearly all actives have a fitted effect of over 55% in size
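Cell growth measured by CellTiter-Glo luminescence after a minimum 48 h, 37 C compound exposure with 20 nM CPT in Tdp1-knockout DT40 cells stably expressing hTDP1, seeded 400/well; qHTS titration format.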
* marks the source's active call; other numbers are inactive results; ! = not confirmed by another sample; [ ] = remark or other dose. Calls follow the shape of the dose curve; as a rule, active = well fitted curve in the direction sought with a large enough effect; inconclusive = small, poorly fitted or top-dose-only effect, or another doubt; inactive = no such curve, though single readings can be large; an effect the other way counts as inactive or inconclusive. Unless noted, % is scaled to controls: 0 for no effect and ±100 for the full control effect; potency is read from the fitted curve at half-maximal effect.

C=C1CCC[C@]2(C)C[C@H]3OC(=O)C(CN4CCOCC4)[C@H]3C[C@@H]12 (stereo not given in full) was read as HT1080 IDH1KD tx -27%, KB-3-1 cytotox inactive, KB-V1 MDR tox inactive, HT1080NT lethal -22%, TDP1 cell noCPT inconclusive and TDP1 cell CPT inconclusive.
COc1ccc(/C=N/NC(=O)c2ccc[nH]2)cc1 was read as HT1080 IDH1KD tx 0%, KB-3-1 cytotox inactive, KB-V1 MDR tox inactive, HT1080NT lethal -6%, TDP1 cell noCPT inconclusive and TDP1 cell CPT -14%.
For Cc1cc(C)nc(-n2nc(C)cc2NC(=O)c2ccc(S(=O)(=O)N3CCOCC3)cc2)n1 the results were HT1080 IDH1KD tx 0%, KB-3-1 cytotox inactive, KB-V1 MDR tox inactive, HT1080NT lethal 27%, TDP1 cell noCPT -24% and TDP1 cell CPT -30%.
For Cc1ccc(S(=O)(=O)c2nnn(CC(=O)Nc3ccccc3C)c2N)cc1C the results were KB-3-1 cytotox inactive, KB-V1 MDR tox inactive, TDP1 cell noCPT 15µM* and TDP1 cell CPT inconclusive.
O=C(COc1ccccc1C(=O)Nc1ccccc1)Nc1ccccc1Cl was read as HT1080 IDH1KD tx -1%, HT1080NT lethal -20%, TDP1 cell noCPT inconclusive and TDP1 cell CPT inconclusive.
For COc1ccc(-c2cc(C(=O)N3CCc4c(cnc(C)c4CNC(=O)c4ccsc4)C3)[nH]n2)cc1 the results were TDP1 cell noCPT -2% and TDP1 cell CPT -1%[9.04 µM].
Screening Cc1ccccc1Cc1c(C)nc2c(C(=O)N3CCN(Cc4ccc5c(c4)OCO5)CC3)cnn2c1C returned HT1080 IDH1KD tx inconclusive, KB-3-1 cytotox inactive, KB-V1 MDR tox 8.2µM*, HT1080NT lethal -4%, TDP1 cell noCPT 18µM* and TDP1 cell CPT inconclusive.
For Cc1noc2ncnc(N3CCN(c4cccc(Cl)c4)CC3)c12 the results were HT1080 IDH1KD tx -21%, KB-3-1 cytotox inconclusive, KB-V1 MDR tox inactive, HT1080NT lethal -20%, TDP1 cell noCPT 9.2µM* and TDP1 cell CPT 16µM*.
C=CCn1c(COc2ccc(OC)cc2)nc2ccccc21 was read as HT1080 IDH1KD tx -4%, KB-3-1 cytotox inactive, KB-V1 MDR tox inactive, HT1080NT lethal 4%, TDP1 cell noCPT inconclusive and TDP1 cell CPT inconclusive.
For Clc1ccc(CSc2nccn2Cc2ccccc2)cc1 the results were HT1080 IDH1KD tx -21%, KB-3-1 cytotox inconclusive, KB-V1 MDR tox inconclusive, HT1080NT lethal -14%, TDP1 cell noCPT 16µM* and TDP1 cell CPT inconclusive.
Screening NCCCCNc1ncnc2ccc(-c3ccc4c(c3)OCO4)cc12 returned KB-3-1 cytotox inactive and KB-V1 MDR tox inactive.
For CCc1nnc(NC(=O)CCC(=O)N2CCN(C3c4ccccc4-c4ccccc43)CC2)s1 the results were HT1080 IDH1KD tx -12%, KB-3-1 cytotox inactive, KB-V1 MDR tox inconclusive, HT1080NT lethal -15%, TDP1 cell noCPT inconclusive and TDP1 cell CPT inconclusive.
Screening O=C(Cn1c(=O)nc(-c2ccccc2)c2cc(Cl)ccc21)Nc1ccc(F)c(Cl)c1 returned KB-3-1 cytotox inactive, KB-V1 MDR tox inactive, TDP1 cell noCPT inconclusive and TDP1 cell CPT inconclusive.
`COc1ccc(NC(=O)COc2ccc(-c3nn(C)c(=O)c4ccccc34)cc2)cc1` gave HT1080 IDH1KD tx inconclusive, KB-3-1 cytotox inactive, KB-V1 MDR tox inconclusive, HT1080NT lethal -14%, TDP1 cell noCPT inconclusive and TDP1 cell CPT inconclusive.
`C=C[C@@H]1c2ccccc2N(S(=O)(=O)c2ccc(C)cc2)[C@H](c2ccc(OC(C)=O)cc2)C1(C#N)C#N` gave HT1080 IDH1KD tx inconclusive, KB-3-1 cytotox 18µM*!, KB-V1 MDR tox inconclusive, HT1080NT lethal inconclusive, TDP1 cell noCPT 16µM* and TDP1 cell CPT 16µM*.
Cc1ccc(NC(=O)CSc2nc(=O)n(Cc3ccccn3)c3c2CCC3)cc1F was read as KB-3-1 cytotox inactive, KB-V1 MDR tox inactive, TDP1 cell noCPT 16µM* and TDP1 cell CPT inconclusive.
Screening O=C1CC2(CCCC2)Oc2ccc(F)cc21 returned HT1080 IDH1KD tx 6%, KB-3-1 cytotox inactive, KB-V1 MDR tox inactive, HT1080NT lethal 8%, TDP1 cell noCPT -12% and TDP1 cell CPT -23%.
For Cc1cc(C)n(C(=O)CCCn2nc(C)c([N+](=O)[O-])c2C)n1 the results were HT1080 IDH1KD tx -1%, KB-3-1 cytotox inactive, KB-V1 MDR tox inactive, HT1080NT lethal 12%, TDP1 cell noCPT 15% and TDP1 cell CPT -7%.
`COc1ccc(CC(=O)NC2CCN(CC(=O)N3CCCc4ccccc43)CC2)cc1OC` gave HT1080 IDH1KD tx 4%, KB-3-1 cytotox inactive, KB-V1 MDR tox inactive, HT1080NT lethal -6%, TDP1 cell noCPT 3.7µM* and TDP1 cell CPT -22%.
For N#CC(C#N)=C1C(=O)N(CCN2CCOCC2)c2ccccc21 the results were HT1080 IDH1KD tx -11%, KB-3-1 cytotox inactive, KB-V1 MDR tox inactive, HT1080NT lethal 2%, TDP1 cell noCPT inconclusive and TDP1 cell CPT 29µM*.
`CCOC(=O)C(=O)NNc1ccc(C)cc1` gave HT1080 IDH1KD tx -2%, KB-3-1 cytotox inactive, KB-V1 MDR tox inactive, HT1080NT lethal inconclusive, TDP1 cell noCPT inconclusive and TDP1 cell CPT -11%.
`COc1ccc(C(=O)NCC(=O)NCc2ccncc2)cc1` gave HT1080 IDH1KD tx 8%, KB-3-1 cytotox inactive, KB-V1 MDR tox inactive, HT1080NT lethal 4%, TDP1 cell noCPT 14% and TDP1 cell CPT -6%.
For O=C(CN1CCN(CC(=O)Nc2ccccc2Cl)CC1)Nc1ccc2c(c1)OCCO2 the results were HT1080 IDH1KD tx -2%, KB-3-1 cytotox inconclusive, KB-V1 MDR tox inactive, HT1080NT lethal 0%, TDP1 cell noCPT 23µM* and TDP1 cell CPT inconclusive.
Cc1ccc(Cl)cc1N1CCN(S(=O)(=O)c2cccc(S(=O)(=O)N3CCCC3)c2)CC1 was read as HT1080 IDH1KD tx 0%, KB-3-1 cytotox inactive, KB-V1 MDR tox inactive, HT1080NT lethal -7%, TDP1 cell noCPT inconclusive and TDP1 cell CPT inconclusive.
COc1ccccc1NC(=O)c1cc2c(CO)cnc(C)c2oc1=Nc1cccc(C(N)=O)c1 was read as HT1080 IDH1KD tx 2%, KB-3-1 cytotox inactive, KB-V1 MDR tox inactive, HT1080NT lethal -2%, TDP1 cell noCPT 1.8µM* and TDP1 cell CPT 5.2µM*.
Screening O=C(NNc1ccc([N+](=O)[O-])cc1[N+](=O)[O-])C1C2CCCCC21 (stereo not given) returned HT1080 IDH1KD tx -9%, KB-3-1 cytotox inactive, KB-V1 MDR tox inconclusive, HT1080NT lethal -3%, TDP1 cell noCPT inconclusive and TDP1 cell CPT -9%.
For CN(C)c1ccc(-c2nc(-c3ccccn3)no2)cc1[N+](=O)[O-] the results were KB-3-1 cytotox inactive, KB-V1 MDR tox inactive, TDP1 cell noCPT 18µM* and TDP1 cell CPT -29%.

Screening results: PubChem BioAssay, National Center for Advancing Translational Sciences (NCATS)
